Measurements as given in the supplement of paper PMC6609913.
Counter-ions that a name gives are not always drawn. ± gives the standard deviation of the averaged measurements. In all, about 1,300 compounds were measured (“normalised cell viability”: median about 1, lowest 2% from about 0.14 on). The entries come from a sample that favours the lowest values as a whole.

Test system: V-C8 (BRCA2-deficient hamster cells)
Assay: normalised cell viability (fraction of plate median); higher = more viable cells (less toxic)
Settings: 5 µM
Outline: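 BRCA2-deficient hamster V-C8 cells and BRCA2-restored V-C8 cells were plated in 96-well plates, and library drugs were added 24 h later at 5 μM in 100 μl medium. Exposure lasted 3 days in screen 1 and 6 days in screen 2, next to solvent-only wells. Viability was then read by resazurin assay, median-plate normalised and averaged across triplicate wells.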

Compound | normalised cell viability (treatment time: 3 days) | normalised cell viability (treatment time: 6 days)
COc1cccc2c1C(=O)c1c(O)c3c(c(O)c1C2=O)C[C@@](O)(C(=O)CO)C[C@@H]3O[C@H]1C[C@H](N)[C@@H](O)[C@H](C)O1 [Epirubicin hydrochloride] | 0.123 ± 0.013 | 0.163 ± 0.016
C=C1C(=O)O[C@H]2[C@H]1CC/C(C)=C/CC[C@@]1(C)O[C@@H]21 [Parthenolide] | 0.199 ± 0.017 | 0.416 ± 0.11
Nc1c2ccccc2nc2ccccc12 [Aminacrine] | 0.127 ± 0.015 | 0.164 ± 0.015
NC[C@@H]1O[C@@H](O[C@H]2[C@H](O)[C@@H](O[C@H]3O[C@H](CO)[C@@H](O)[C@H](N)[C@H]3O)[C@H](N)C[C@@H]2N)[C@@H](O)[C@H](O)[C@H]1O [Kanamycin A sulfate] | 0.965 ± 0.052 | 1.04 ± 0.02
Cc1ccccc1C(OCCN(C)C)c1ccccc1 (stereo not given) [Orphenadrine hydrochloride] | 1.05 ± 0.14 | 0.964 ± 0.14
NCCCC(O)(P(=O)(O)O)P(=O)(O)O [Alendronate sodium] | 0.709 ± 0.1 | 0.515 ± 0.033
CCN(CC)CCOC(=O)C(c1ccccc1)C1CCCCC1 (stereo not given) [Drofenine hydrochloride] | 1.02 ± 0.038 | 1.02 ± 0.07
Clc1ccc(COC(Cn2ccnc2)c2ccc(Cl)cc2Cl)cc1 (stereo not given) [Econazole nitrate] | 0.938 ± 0.028 | 0.98 ± 0.023
NS(=O)(=O)Cc1noc2ccccc12 [Zonisamide] | 1.01 ± 0.036 | 1.03 ± 0.065
CC1(C)S[C@@H]2[C@H](NC(=O)[C@H](NC(=O)N3CCNC3=O)c3ccccc3)C(=O)N2[C@H]1C(=O)O [Azlocillin sodium salt] | 1.01 ± 0.015 | 0.988 ± 0.092
CCOC(=O)OC(C)OC1=C(C(=O)Nc2ccccn2)N(C)S(=O)(=O)c2ccccc21 (stereo not given) [Ampiroxicam] | 1.03 ± 0.055 | 1.02 ± 0.041
CN1CCN(c2c(F)cc3c(=O)c(C(=O)O)cn(CCF)c3c2F)CC1 [Fleroxacin] | 0.982 ± 0.046 | 0.977 ± 0.051
C=CC[N@@+]12CC[C@@]34c5ccccc5N5/C=C6/[C@H]7C[C@H]8[C@@]9(CC[N@@+]8(CC=C)C/C7=C/CO)c7ccccc7N(/C=C(/[C@@H](C[C@@H]31)/C(=C\CO)C2)[C@H]54)[C@@H]69 [Alcuronium chloride] | 0.939 ± 0.13 | 1.03 ± 0.079
COC(=O)Nc1nc2cc(C(=O)c3ccc(F)cc3)ccc2[nH]1 [Flubendazol] | 0.148 ± 0.019 | 0.16 ± 0.0047
CCN(CC)CCOC(=O)C(Cc1cccc2ccccc12)CC1CCCO1 (stereo not given) [Nafronyl oxalate] | 0.1613 ± 0.00033 | 0.14 ± 0.0088
NNc1nncc2ccccc12 [Hydralazine hydrochloride] | 0.9847 ± 0.0028 | 1.03 ± 0.027
c1ccc([C@H]2CN3CCSC3=N2)cc1 [Levamisole hydrochloride] | 1.03 ± 0.02 | 1.02 ± 0.032
C=C(CC)C(=O)c1ccc(OCC(=O)O)c(Cl)c1Cl [Ethacrynic acid] | 1.08 ± 0.038 | 1.01 ± 0.048

Compound | normalised cell viability (treatment time: 3 days) | normalised cell viability (treatment time: 6 days)
CC(C)(C)C(=O)OCOC(=O)[C@@H]1N2C(=O)[C@@H](NC(=O)[C@H](N)c3ccccc3)[C@H]2SC1(C)C [Pivampicillin] | 1.02 ± 0.075 | 1.01 ± 0.1
Nc1ccc(S(=O)(=O)Nc2ccnn2-c2ccccc2)cc1 [Sulfaphenazole] | 1.01 ± 0.011 | 1.03 ± 0.031
Clc1cnccn1 [2-Chloropyrazine] | 1.03 ± 0.019 | 1.02 ± 0.016
COc1cc([C@@H]2c3cc4c(cc3[C@@H](O[C@@H]3O[C@@H]5CO[C@@H](C)O[C@H]5[C@H](O)[C@H]3O)[C@H]3COC(=O)[C@H]23)OCO4)cc(OC)c1O [Etoposide] | 0.155 ± 0.0057 | 0.133 ± 0.017
O=C(O)Cc1cc(I)c(Oc2ccc(O)c(I)c2)c(I)c1 [Tiratricol, 3,3',5-triiodothyroacetic acid] | 0.981 ± 0.023 | 1.03 ± 0.032
COc1cccc2c1C(=O)c1c(O)c3c(c(O)c1C2=O)C[C@@](O)(C(=O)CO)C[C@@H]3O[C@H]1C[C@H](N)[C@H](O)[C@H](C)O1 [Doxorubicin hydrochloride] | 0.127 ± 0.0054 | 0.113 ± 0.0072
CC(C)NCC(O)c1ccc(O)c(O)c1 (single isomer, unassigned; (-)) [(-)-Isoproterenol hydrochloride] | 1 ± 0.035 | 0.952 ± 0.015
COC(=O)Nc1nc2cc(Sc3ccccc3)ccc2[nH]1 [Fenbendazole] | 0.187 ± 0.0098 | 0.181 ± 0.013
COC(=O)Nc1nc2cc(C(=O)c3cccs3)ccc2[nH]1 [Nocodazole] | 0.147 ± 0.0062 | 0.128 ± 0.004
O=C1CN2Cc3c(ccc(Cl)c3Cl)N=C2N1 [Anagrelide] | 1.01 ± 0.077 | 1.03 ± 0.054
O=C1C=CC(=O)c2c1ccc1c2ccc2ccccc21 [Chrysene-1,4-quinone] | 1.02 ± 0.061 | 1.06 ± 0.12
CC1(C)S[C@@H]2[C@H](NC(=O)[C@H](N)c3ccccc3)C(=O)N2[C@H]1C(=O)OC1OC(=O)c2ccccc21 (stereo not given in full) [Talampicillin hydrochloride] | 1.09 ± 0.082 | 1.02 ± 0.085
CC(C)n1c(/C=C/C(O)CC(O)CC(=O)O)c(-c2ccc(F)cc2)c2ccccc21 (stereo not given) [Fluvastatin sodium salt] | 0.121 ± 0.0047 | 0.156 ± 0.004
CC(C)NCC(O)c1ccc(O)c(O)c1 (single isomer, unassigned; (+)) [(+)-Isoproterenol (+)-bitartrate salt] | 1.028 ± 0.0063 | 0.926 ± 0.063
Nc1nc(=O)[nH]cc1F [Flucytosine] | 1.06 ± 0.02 | 0.987 ± 0.025
CC(=C(CCO)SSCC1CCCO1)N(C=O)Cc1cnc(C)nc1N (stereo in doubt) [Fursultiamine Hydrochloride] | 1.03 ± 0.025 | 1.03 ± 0.0084
C=C[C@H]1CN2CC[C@H]1C[C@@H]2[C@@H](O)c1ccnc2ccc(OC)cc12 [Quinidine hydrochloride monohydrate] | 0.997 ± 0.0082 | 0.876 ± 0.16
